LmPK inh: blocks Leishmania mexicana pyruvate kinase activity; Q27686; purified LmPK, Kinase-Glo ATP luminescence, 1 h; Potency, µM (doses to about 57.5 µM), for the others: at the top dose activity change, negative = inhibition, most hits filed as inhibitors; actives 0.37% (n = 290,000); AID 1721
Target sequence (Q27686 whole entry, looked up): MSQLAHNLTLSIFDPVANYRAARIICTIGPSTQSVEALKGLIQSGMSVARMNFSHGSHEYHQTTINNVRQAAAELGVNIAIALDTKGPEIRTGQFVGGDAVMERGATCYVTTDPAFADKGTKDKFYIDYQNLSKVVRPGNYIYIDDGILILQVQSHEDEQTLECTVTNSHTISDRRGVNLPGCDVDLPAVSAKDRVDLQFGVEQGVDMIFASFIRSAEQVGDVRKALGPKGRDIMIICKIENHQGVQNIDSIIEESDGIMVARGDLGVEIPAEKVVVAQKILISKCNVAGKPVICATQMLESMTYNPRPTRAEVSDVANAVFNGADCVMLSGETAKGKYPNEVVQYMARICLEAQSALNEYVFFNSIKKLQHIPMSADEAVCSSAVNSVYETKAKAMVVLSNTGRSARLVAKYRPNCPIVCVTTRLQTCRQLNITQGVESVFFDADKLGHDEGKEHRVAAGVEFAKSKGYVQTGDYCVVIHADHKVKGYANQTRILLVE
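Purified LmPK (0.1 nM) with 0.5 mM PEP and 0.1 mM ADP in imidazole buffer pH 7.2 with MgCl2/KCl, 1 h at room temperature. ATP formed was read by luciferase luminescence and normalized to no-enzyme and uninhibited controls.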
AMA1-RON2 inh: AMA1-RON2 (P. falciparum) interaction inhibition | actives 0.2% (n = 360,000) | AlphaScreen AMA1-biotinylated RON2 peptide binding | Potency, µM (top dose mostly 58.2 µM), for the others: at the top dose activity change, negative = inhibition, actives largely listed as inhibitors;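 also: 0% = vehicle wells and -100% = peptide control; nearly all actives have a fitted effect of over 45% in size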
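AMA1 (3D7) with his tag at 25 nM final met compounds first, then biotinylated RON2 peptide at 25 nM; detection used donor plus acceptor beads, 10 µg/mL apiece, read by AlphaScreen after 30 min at room temperature.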
TbPYK inhibitor: T. brucei pyruvate kinase inhibition. TbPYK enzyme, Kinase-Glo Plus ATP luminescence, 45 min. Q57TT1. actives 0.12% (n = 410,000). Potency, µM (doses to about 76.8 µM), without a hit: at the highest dose activity, negative = inhibition, most hits filed as inhibitors; also: nearly all actives have a fitted effect of over 50% in size
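Luminescent Kinase-Glo Plus end-point after 45 min room-temperature reaction of T. brucei pyruvate kinase started with 130 uM ADP (final). Buffer TEA 50 mM pH 7.2 with KCl, MgCl2, BSA, Tween-20; titration-based qHTS with fitted concentration-effect curves.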
Sm TGR inh: inhibitors of Schistosoma mansoni thioredoxin glutathione reductase; actives 3% (n = 360,000); purified TGR, DTNB reduction, TNB absorbance 405 nm; AID 485364; Q962Y6; Potency, µM (series often up to 114 µM), for the others: at the highest dose activity change, negative = inhibition, actives largely listed as inhibitors; also: nearly all actives have a fitted effect of over 60% in size
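Kinetic colorimetric format: TGR-catalysed, NADPH-driven DTNB reduction monitored via TNB absorbance. Enzyme dispensed at 20 nM; compound exposure 15 min at room temperature before reaction start.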
RE007 growth inh: less growth of the S. pombe RE007 Vpr strain | S. pombe RE007 Vpr strain, BacTiter-Glo ATP luminescence, 24 h | Potency, µM (highest dose often 92.2 µM), for the others: at the top dose activity change, negative = less growth, hits mostly inhibitors | actives 0.21% (n = 360,000); active = well fitted falling curve with a large enough effect; inconclusive = small, poorly fitted or top-dose-only effect; inactive = no such curve, though single readings can be large or run the other way; also: nearly all actives have a fitted effect of over 50% in size
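Fission yeast RE007 carrying one integrated HIV-1 vpr copy, seeded at OD 0.01 in PMG+AL medium with 23 nL pinned compound. Grown 24 h at 30 degrees; viability read by BacTiter-Glo luminescence after 5 min.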
* = called active by the depositor; ? = inconclusive; . = not tested or not shown; [ ] = dose if it differs, or a comment. Sampled rows, rich in hits. Any-hit rate of the full collection: about 3.2%. Unless noted, calls follow the shape of the dose curve; as a rule, active = well fitted curve in the direction sought with a large enough effect; inconclusive = small, poorly fitted or top-dose-only effect, or another doubt; inactive = no such curve, though single readings can be large; an effect the other way counts as inactive or inconclusive. Unless noted, % is scaled to controls: 0 for no effect and ±100 for the full control effect; potency is read from the fitted curve at half-maximal effect.

SMILES	LmPK inh	AMA1-RON2 inh	TbPYK inhibitor	Sm TGR inh	RE007 growth inh
COc1ccccc1NC(=O)C1CCN(c2cnccn2)CC1	.	.	-7%	1%	.
CC(=O)c1cccc(CN2CCN(Cc3ccc(F)cc3)C(CCO)C2)c1 (centres undefined)	4%	-8%	6%	45µM*	-6%
Cc1cc(C)cc(Nc2ccc([N+](=O)[O-])nc2[N+](=O)[O-])c1	-3%	0%	-21%	?	0%
Cc1ccccc1N1CC(=O)N(c2ccccc2C)CC1=O	2%	-27%	2%	-2%	-2%
Cn1cnc([N+](=O)[O-])c1Sc1nc2ccccc2[nH]1	1%	8%	-2%	1.4µM*	2%
COc1cccc(CNc2ccc(S(N)(=O)=O)cc2)c1OC	3%	3%	20%	?	5%
Cc1ccc(NC(=O)c2nc(S(C)(=O)=O)ncc2N(Cc2ccc(C(C)(C)C)cc2)Cc2ccco2)cc1C	.	.	2%	-5%	.
NC(=S)NNc1cc(Cl)cc(Cl)c1	-4%	58%	1%	?	8.9µM*
Cc1cc(Cl)ccc1NC(=O)CCS(=O)(=O)c1ccc2c(c1)CC(C)N2C(=O)C1CC1 (centres undefined)	.	.	-6%	-1%	.
Cc1coc(C)c1C(=O)CC1(O)C(=O)N(CCc2ccccc2)c2ccccc21 (centres undefined)	0%	1%	-12%	14µM*	15%
CCOc1ccc(NC(=O)N2CCN(S(=O)(=O)c3ccc4c(ccn4C)c3)CC2)cc1	.	.	0%	-7%	.
CCOc1cccc(N2C(=O)CC(N3CCC(C(N)=O)(N4CCCCC4)CC3)C2=O)c1 (centres undefined)	-5%	16%	1%	45µM*	0%
CN(C)c1ccc(-c2csc(C(C)(O)c3cccc(F)c3)n2)cc1 (centres undefined)	.	16µM*	-6%	.	13%
Cc1cc(C)nc(NS(=O)(=O)c2ccc(Br)s2)c1	9%	4%	-10%	?	10%
COC1=C(OC)C(=O)C(Sc2ccc3ccccc3c2)=CC1=O	.	13µM*	1.8µM*	.	7.1µM*
COc1ccc(S(=O)(=O)Nc2cccc3ccc(O)cc23)cc1	.	12%	-7%	.	25%
CC(=O)/C(=N/Nc1ccccc1[N+](=O)[O-])N1CCCc2ccccc21	-2%	8.9µM*	-2%	-1%	-19%
NC(=O)C1CCN(C(=O)/C=C/c2ccco2)CC1	-1%	-8%	5%	7.9µM*	4%
O=C(N/N=C1\CCc2ccccc21)c1ccccc1O	13µM*	-8%	-10%	-15%	-5%
CCc1ccc(CN(Cc2cn[nH]c2-c2ccc(OC)cc2)C(=O)Nc2cc(Cl)ccc2OC)cc1	.	.	2%	-1%	.
N#CC1(NC(=O)COC(=O)c2ccccc2[N+](=O)[O-])CCCCC1	.	15%	-15%	-1%	-2%
COc1ccc(NC(=O)c2c(NCc3ccc(C)o3)sc3c2CCC(C)C3)c(OC)c1 (centres undefined)	.	.	-20%	28µM*	.
CN(C)C(=O)CSc1nnc(-c2ccncc2)n1Cc1ccco1	-11%	4%	4%	56%	12%
C=CCn1c(C)cc(C(=O)Cn2ncc(Cl)c(Cl)c2=O)c1C	-3%	-21%	-18%	40µM*	-16%
COc1ccc(NC(=O)c2oc3ccccc3c2NC(=O)C2CC2)c(OC)c1	7%	4.5µM*	-2%	0%	-5%
SMILES	LmPK inh	AMA1-RON2 inh	TbPYK inhibitor	Sm TGR inh	RE007 growth inh
COCCN1CCn2c(nc3cc([N+](=O)[O-])ccc32)C1	1%	-18%	1%	40µM*	-8%
COc1ccc2cc(C(c3nnnn3Cc3ccc(F)cc3)N3CCCCCC3)c(=O)[nH]c2c1 (centres undefined)	1%	-6%	0%	16µM*	0%
NC(CO)C(=O)NNCc1ccc(O)c(O)c1O (centres undefined)	-1%	?	-6%	0.32µM*	7%
Cc1cccc(-c2nn3c(=O)cc(CN4CCN(S(=O)(=O)c5ccc(Cl)cc5)CC4)nc3s2)c1	.	.	-2%	4%	.
COC(=O)C1=C(C)N(c2ccc(OC)c(OC)c2)C(=O)/C1=C\c1ccco1	2%	-15%	-12%	16µM*	8%
Cc1nn(C(=O)c2cccc(Cl)c2)c(C)c1S(=O)(=O)N1CCOCC1	.	.	-1%	20µM*	.
CCOc1ccc(-c2ccc(CO)o2)cc1N	.	.	1%	-1%	.
COC(=O)N1C(=O)[C@@](c2ccc(OC)cc2)(C(C)C)N1C(=O)OC	-1%	30%	1%	28µM*	4%
COc1ccc(CCNC(=O)C(C)n2nc(C)c3sc4ccccc4c3c2=O)cc1OC (centres undefined)	.	.	0%	-1%	.
CN(C)c1ccc(/C=C2/C[N+](C)(C)C/C(=C/c3ccc(N(C)C)cc3)C2=O)cc1	.	22µM*	-27%	.	?
CC(=O)N(CCC(c1ccccc1)c1ccco1)Cc1cccs1 (centres undefined)	0%	14%	-4%	11µM*	-6%
CCCCn1c(/C=C/c2ccco2)nc2ccccc21	-1%	15%	1%	10µM*	0%
O=[N+]([O-])c1cc(Cl)c(O)c2ncccc12	-14%	-84%	-13%	11µM*	?
Cc1nnc(-c2ccccc2)c(=O)n1/N=C/c1c(O)ccc2ccccc12	0%	-26%	9%	-1%	1%
C=CCn1c(SCC(C)=O)nc2scc(-c3ccco3)c2c1=O	-4%	-18%	-11%	2.8µM*	-20%
O=C1N(Cc2cccc(Cl)c2)C[C@@H]2C[C@@H](c3ccccn3)N3CCC[C@@]123	10%	57%	?	10µM*	-2%
N#CC1(NC(=O)COC(=O)c2cc(O)c3ccccc3c2O)CCCCC1	.	-7%	28µM*	22µM*	?
CC(C)Sc1nc(NCc2ccco2)c2c3c(sc2n1)COC(C)(C)C3	7%	-2%	-9%	22µM*	17%
COc1ccc(C)cc1NC(=O)N1CCCn2nc(C)cc21	.	.	2%	-2%	.
Cc1cc(=O)n2nc(N3CCC(C(=O)Nc4c(C)cccc4C)CC3)sc2n1	.	.	-6%	-3%	.
CCOC(=O)c1ccc(N2C(=O)CC(NC3CCN(C(=O)c4cccc(Cl)c4)CC3)C2=O)cc1 (centres undefined)	-3%	15%	-9%	50µM*	-19%
CC(=O)Nc1ccc(NC(=O)Cc2ccc(-c3ccccc3)cc2)cc1	-7%	-3%	3%	3%	2%
O=C(C=Cc1ccco1)c1ccco1	.	6%	-13%	.	?
O=C(Nc1ccccc1)c1ccc(Nc2c([N+](=O)[O-])cc([N+](=O)[O-])c3ccccc23)cc1	2%	-26%	-10%	7%	-4%

Screening results as filed in PubChem BioAssay.
